Assay results as given in PubChem BioAssay AID1347416 (National Center for Advancing Translational Sciences (NCATS), 2020).
Among all 4,100 compounds or so, about 1,600 (39%) were called active. Inconclusive results (about 25%) are left out. Calls come from the whole dose curve; as a rule, active = well fitted inhibition curve with a large enough effect; inconclusive = small, poorly fitted or top-dose-only effect; inactive = no such curve, though single readings can be large or run the other way. This is one part of the list. A call without a number means that no potency is given here.

Assay: qHTS Validation assay for Inhibitors of Plasmodium falciparum Dd2 growth in vitro; note: nearly all actives have a fitted effect of over 70% in size
Conditions: P. falciparum Dd2 in RBCs, SYBR Green growth, 72 h; series mostly up to 28.7 µM
Source text: Malaria, a parasitic disease spread to humans through the bite of a Plasmodium infected Anopheles mosquito, continues to be a global health burden affecting millions of people, with an estimated 228 million cases and 405,000 deaths in 2018. Concerns about safety and limitations of current antimalarial treatments strongly emphasize the need to develop new therapeutic options. The scarce number of chemotypes and validated drug targets with efficacy against the liver stage, have hindered development of new antimalarials. To address this, a chemoprophylactic drug discovery effort was conducted through a combined phenotypic high-throughput asexual blood stage and liver stage screen, providing a robust foundation to identify liver-stage active lead chemotypes. Compounds were initially screened against Plasmodium falciparum Dd2 strain parasites using a in vitro SYBRGreen-1 based 72 hr proliferation assay to identify novel chemotypes to advance to liver stage assays. NIH/NCATS Early Translation Branch Assay Submitter (PI): Anton Simeonov Ph.D.
[…] Assay Protocol: PROTOCOL TABLE (as described by Inglese et al., 2007) SEQUENCE No. (e.g., 1, 2, 3, etc.); PARAMETER (e.g., Cells, Incubation, Reagent, etc.); VALUE; DESCRIPTION SEQUENCE, Parameter, Description 1; Reagent; 3 uL complete malaria growth medium, 1536 TC treated Black clear bottom plate 2; Controls; 23 nL positive control artesunate (300 nM final) to column 1; Neutral control DMSO to columns 2-4 3; Compound; 23 nL of compounds in dose response concentration (29 uM to 0.5 nM final) 4; Reagent; 5 uL malaria infected red blood cells (2.5% hematocrit final, 0.3% parasitemia 5; Time; 72 hours at 37C (5% O2, 5% CO2, 90% N2; 95% Rh) 6; Reagent; 2 uL lysis buffer/SYBRGreen-1, 25 sec shake immediately following dispense 7; Time; ~16 hours at 37C (5% O2, 5% CO2, 90% N2; 95% Rh) 8; Detector; EnVision (PerkinElmer) bottom read at 485/14nm excitation and 535/25 nm emission NOTES (numbers refer to sequence above): 1; Complete Malaria Growth Media: 1X RPMI-1640 w/L-glutamine, 5.5g/L Albumax II, 367 uM Hypoxanthine, 25 mM HEPES, 0.25% Sodium Bicarbonate, 35 uM Gentamicin sulfate 2; Controls were added using the Kalypsis Pintool (Wako USA) equipped with 1536 pinhead 3; Compounds were added in a 7-point, titration with a high final concentration of 29 uM by Pintool from seven inter-plate titrations of library plates and two DMSO control plates at the beginning and end (see Yasgar et al., 2008). 4; Red blood cells infected with Plasmodium falciparum Dd2 parasites were used. 6; Lysis buffer: 20 mM Tris-HCl, 10 mM EDTA, 0.16% Saponin, 1.6% Triton-X, 10X SYBR Green. REFERENCE: Inglese J, Shamu CE, Guy RK. 2007. Reporting data from high-throughput screening of small-molecule libraries. Nat Chem Biol. doi:10.1038/nchembio0807-438 Yasgar A, Shinn P, Jadhav A, Auld D, Michael S, Zheng W, Austin CP, Inglese J, Simeonov A. 2008. Compound Management for Quantitative High-Throughput Screening. J Lab Autom 13:79-89. doi:10.1016/j.jala.2007.12.004
Potency is the fitted concentration of half-maximal effect.

SMILES | Potency
O=C(Nc1ccccc1)c1cnc(N2CCCCC2)c2ccccc12 | inactive
O=C(c1ccc(-c2ncc3cnc(-c4cccc(F)c4)cn23)cc1)N1CCc2cccnc21 | inactive
CCNc1nc(NC(C)CC)nc(ON=C(C)C)n1 (stereo not drawn) | 8.41 µM (active)
COc1ccc(-c2nc3sc(CCNC(=O)c4ccc(C(C)(C)C)cc4)c(C)n3n2)cc1 | 2.11 µM (active)
Cc1nc(C)c(C(=O)NCC2CCCCC(=O)N2)s1 (stereo not drawn) | inactive
CCN(CC)CCC(c1ccc(N(C)C)cc1)c1c(O)cc(OC)cc1OC (stereo not drawn) | 3.35 µM (active)
CCc1cccc(NC(=O)C2CCN(C(=O)c3nnn4c3COC(c3ccc(C)cc3)C4)CC2)c1 (stereo not drawn) | inactive
CSc1nnc(-c2cc3ccccc3cc2O)n1C | 7.5 µM (active)
COc1cc(OC)cc(C(=O)Oc2c(CN3CCOCC3)cc(Cl)c3cccnc23)c1 | inactive
CCOC(=O)Cn1c(=O)c2c(nc(N3CCCCC3)n2C)n(C)c1=O | inactive
Cc1ccc(NC(=O)Cn2c(=O)n(-c3ccc(C)cc3)c(=O)c3ccc(C(=O)NCc4ccccc4Cl)cc32)cc1 | 5.31 µM (active)
CCn1cc(CN2CCC(N3CC(OCC4CC4)C34CCCCC4)CC2)cn1 (stereo not drawn) | 8.41 µM (active)
CCOc1cc(C(=O)Nc2nnc(CC)s2)ccc1OCC(=O)N1CCOCC1 | inactive
Cc1cc(O)c(-c2ccnc3cc(-c4ccccc4)nn23)cc1Cl | 1.88 µM (active)
CC(C)NC(=O)CSc1nnc(CNC(=O)OC(C)(C)C)n1C | inactive
O=C1Cc2cc(S(=O)(=O)N3CCN(c4cccc(Cl)c4)CC3)ccc2N1 | inactive
COc1cc(OC)cc(-c2cc3nc4c(c(N5CCN(c6ncccn6)CC5)n3n2)CCCC4)c1 | 4.22 µM (active)
CCN1CCN(c2cc(C)c3cc(NC(=O)c4cc(OC)c(OC)c(OC)c4)ccc3n2)CC1 | 1.33 µM (active)
COc1ccc(C)cc1-n1c(-c2ccc(Cl)cc2)cc2c1CC(C)(C)CC2=O | 2.99 µM (active)
COc1ccccc1-c1nnc(C2CCN(C(=O)c3ccc(Cl)cc3)CC2)o1 | inactive

SMILES | Potency
Cc1cccc(N(C)c2nc3ccccc3c3nnc(C)n23)c1 | 1.06 µM (active)
CCOC(=O)N1CCN(C(=O)c2ccccc2-c2ccccc2)CC1 | inactive
C/C(=N\Nc1nc(-c2ccccc2O)nc2ccccc12)c1ccccc1 | 0.75 µM (active)
O=C1c2ccccc2C(=O)c2[nH]c(=O)[nH]c21 | 5.96 µM (active)
CCOCCCn1c(SCC(=O)NCCCOC)nc2c(sc3ccccc32)c1=O | inactive
COc1ccc(C(=O)N2CCC(n3cc(-c4nc(-c5ccccc5)no4)nn3)C2)cc1 (stereo not drawn) | inactive
COc1ccc(Cn2c(C3CCN(C(=O)Cc4ccc(F)cc4)CC3)n[nH]c2=O)cc1 | inactive
Cc1ccc(NC(=O)c2cc3n(n2)CC(c2ccc(Cl)cc2)OC3)cc1 (stereo not drawn) | inactive
Cc1ccsc1C(=O)NCc1nnc2ccc(-c3ccc(Cl)cc3)nn12 | inactive
Fc1cc(F)cc(Cc2nc3nccc(-c4cccs4)n3n2)c1 | inactive
O=C(CCSc1nc(-c2ccco2)cc(C(F)(F)F)n1)Nc1cccc(O)c1 | inactive
Cc1nn2c(c1-c1ccccc1-c1ccccc1)N(Cc1cccc(O)c1)CCC2 | 4.85 µM (active)
Cc1ccc(C)n1-c1nnc(N2CCCC(C(=O)NCc3ccccc3)C2)s1 (stereo not drawn) | inactive
CCC(C)NC(=O)N1CC(Oc2ccc(-c3noc(C4CCOCC4)n3)cc2)C1 (stereo not drawn) | inactive
CNCC(=O)N1C[C@@H](C(=O)O)[C@H](c2ccccc2)C1 | inactive
CCN1CCC(Nc2ccnc3cc(Cl)ccc23)CC1 | 0.188 µM (active)
COc1cncc(Nc2cnc3ccc(-c4ccc(OC)c(OC)c4)nn23)c1 | 1.22 µM (active)
O=C(c1cc(F)ccc1F)N1CC(c2nnc(-c3ccncc3)o2)C2(CCOCC2)C1 (stereo not drawn) | inactive
Cc1cc(N2CCC(N(C)C3CCCC3)CC2)nc2cc(O)ccc12 | 5.96 µM (active)
Cc1ccc2oc(=O)n(CCOc3ccccc3C)c2c1 | 4.73 µM (active)

SMILES | Potency
O=C(c1ccc2c(c1)OCO2)N1CCC2(CC1)COc1ccccc1CN2 | 5.31 µM (active)
Cc1ccc(CNC(=O)CCc2c(C)nc3nc(C)nn3c2C)cc1 | inactive
N=c1ccn(Cc2ccc(Cl)cc2)cc1 | 8.41 µM (active)
COc1ccc(-c2c(C#Cc3ccsc3)c3cc(-c4cccc5[nH]ccc45)ccc3n2C)cc1 | 6.68 µM (active)
O=C(CN1CCN(S(=O)(=O)N2CCCC2)CC1)NCc1ccccc1F | inactive
CCOC(=O)N1CCc2c(sc3c2c(=O)n(CCc2ccccc2)c(=O)n3Cc2c(F)cccc2Cl)C1 | 2.66 µM (active)
Cc1cn2nc(-c3nc(C4CCCN(C(=O)Cc5ccsc5)C4)no3)cc2c(=O)[nH]1 (stereo not drawn) | inactive
CCc1noc(-c2cn(C3CCCN(C(=O)c4ccc5c(c4)OCO5)C3)nn2)n1 (stereo not drawn) | inactive
CCN(CC)CCC(c1ccc(OC)cc1)c1c(O)cc(OC)cc1OC (stereo not drawn) | 6.68 µM (active)
CCCOc1ccc(-c2nonc2NC(=O)c2cc(OC)c(OC)c(OC)c2)cc1OCCC | 5.96 µM (active)
CNC(=O)[C@@H](c1ccc(Cl)cc1)N1CCC[C@H]1C(=O)N1CC[C@@H](O)C1 | inactive
CCC(C)NC(=O)c1cc2c(Cl)nc3ccc(C)cc3c2s1 (stereo not drawn) | inactive
CN(CC1CCOCC1)S(=O)(=O)c1ccc(F)c(Cl)c1 | inactive
CC1=C(C(=O)NCc2ccccn2)C2(CCC(C)CC2)OC1=O (stereo not drawn) | inactive
Cc1ccc(C(=O)N2CCCN(c3cc(-c4ccc(Br)cc4)[nH]n3)CC2)cn1 | inactive
COc1cccc(NC(=O)CSc2nc3cc(OC)c(OC)cc3c3nc(-c4ccccc4)nn23)c1 | inactive
COc1ccc(Cn2c(=O)c3cccnc3n(CC(=O)Nc3ccc(C)c(F)c3)c2=O)cc1 | inactive
O=c1[nH]c(C2CCN(S(=O)(=O)c3ccc4c(c3)OCCO4)CC2)nc2c1nnn2Cc1ccc(F)cc1 | 8.41 µM (active)
